Consider 14 compounds from PubChem BioAssay.

Assay [1] is described as follows: E. coli DRC41 culture turbidity changes, primary screen, E. coli filamentation inducer project, strain DRC41, OD650, 48 h (AID 1152).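 Also: E. coli MC1000 strain DRC41 lacking acrAB efflux pump and sulA.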 To be noted: E. coli DRC41 (acrAB sulA), higher = more signal, called active from +8 up or from −8 down.
Assay [2] is described as follows: small-molecule binders of probe aLefty1, primary screen, biochemical, small-molecule microarray, 635/667 nm fluorescence (AID 1153).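 Also: score merges spot fluorescence with signal-to-noise ratio from the scanned slide images.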 To be noted: higher = more signal.
A short description of assay [3]: PSAC antagonists in infected red cells, primary screen, cell-based, P. falciparum Indochina, OD700, 1 h (AID 1154). Conditions: P. falciparum Indochina infected RBC osmotic lysis, higher = more signal, called active from +8 up or from −8 down.
The nature of assay [4]: PSAC antagonists in infected red cells, primary screen, cell-based, P. falciparum Indochina, OD700, 2 h (AID 1155).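 Also: lysis reports solute entry through the parasite surface anion channel PSAC; channel blockers reduce lysis of infected cells.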 Conditions: P. falciparum Indochina infected erythrocytes, osmotic lysis OD700; higher = more signal, called active from +8 up or from −8 down.
Assay [5] is described as follows: osmotic lysis modulators in infected erythrocytes, primary screen, PSAC antagonist project, cell-based, P. falciparum Indochina, OD700, 3 h (AID 1156). Conditions: higher = more signal, called active from +8 up or from −8 down.
Assay [6] in a line: PSAC antagonists in infected red cells, primary screen, cell-based, P. falciparum Indochina, OD700, 18 h (AID 1157). Conditions: P. falciparum Indochina infected erythrocytes, osmotic lysis OD700, 18 h; higher = more signal, called active from +8 up or from −8 down.
The nature of assay [7]: modulators of S6 phosphorylation in cells, primary screen, cell-based, A549, cytoblot, luminescence, serum-stimulated (AID 1158).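 Also: serum-stimulated A549 lung adenocarcinoma cells; signal is phosphorylated S6 detected by cytoblot immunostaining with HRP secondary.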 To be noted: A549 phospho-S6 cytoblot, 5 h, higher = more signal.
Assay [8] addresses NADPH oxidase 2 (Homo sapiens) (UniProt P04839). The assay can be described thus: NOX2-dependent H2O2 signal modulators, primary screen, NOX inhibitor project, cell-based, HEK293-NOX2, PMA-stimulated, Amplex Red fluorescence (AID 1159). Also: test concentration not given here. Conditions: 45 min, higher = more signal, called active from +8 up or from −8 down.
For assay [9], the target named is NADPH oxidase 4 (Homo sapiens) (UniProt Q9NPH5). The assay can be described thus: NOX4-dependent H2O2 signal modulators, primary screen, NOX inhibitor project, cell-based, HEK293-NOX4, tetracycline-induced, Amplex Red fluorescence (AID 1160). Conditions: 45 min, higher = more signal, called active from +8 up or from −8 down.
NADPH oxidase 4 (Homo sapiens), sequence (Q9NPH5 whole entry, looked up): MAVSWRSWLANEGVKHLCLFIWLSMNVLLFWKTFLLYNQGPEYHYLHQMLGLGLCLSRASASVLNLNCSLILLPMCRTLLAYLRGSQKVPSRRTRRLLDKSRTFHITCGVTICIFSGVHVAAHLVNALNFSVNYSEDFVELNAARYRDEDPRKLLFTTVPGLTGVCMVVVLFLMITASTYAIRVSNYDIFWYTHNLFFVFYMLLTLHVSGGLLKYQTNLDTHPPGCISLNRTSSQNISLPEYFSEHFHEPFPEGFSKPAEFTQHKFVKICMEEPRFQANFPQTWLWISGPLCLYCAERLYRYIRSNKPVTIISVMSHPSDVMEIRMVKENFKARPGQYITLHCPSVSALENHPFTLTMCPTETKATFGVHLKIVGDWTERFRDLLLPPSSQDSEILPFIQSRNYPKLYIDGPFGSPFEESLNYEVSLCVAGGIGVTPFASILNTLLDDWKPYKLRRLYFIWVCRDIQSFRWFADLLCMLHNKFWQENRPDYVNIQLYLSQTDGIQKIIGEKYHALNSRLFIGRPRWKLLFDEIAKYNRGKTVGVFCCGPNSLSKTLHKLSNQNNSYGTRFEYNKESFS
Assay [10] concerns the target NADPH oxidase 5 (Homo sapiens) (UniProt Q96PH1). As to the kind of experiment: NOX5-dependent H2O2 signal modulators, primary screen, NOX inhibitor project, cell-based, HEK293-NOX5, Amplex Red fluorescence (AID 1161). Conditions: HEK293-NOX5, ionomycin, 45 min, higher = more signal.

The source made the active and inactive calls.

NADPH oxidase 5 (Homo sapiens), sequence (Q96PH1 whole entry, looked up): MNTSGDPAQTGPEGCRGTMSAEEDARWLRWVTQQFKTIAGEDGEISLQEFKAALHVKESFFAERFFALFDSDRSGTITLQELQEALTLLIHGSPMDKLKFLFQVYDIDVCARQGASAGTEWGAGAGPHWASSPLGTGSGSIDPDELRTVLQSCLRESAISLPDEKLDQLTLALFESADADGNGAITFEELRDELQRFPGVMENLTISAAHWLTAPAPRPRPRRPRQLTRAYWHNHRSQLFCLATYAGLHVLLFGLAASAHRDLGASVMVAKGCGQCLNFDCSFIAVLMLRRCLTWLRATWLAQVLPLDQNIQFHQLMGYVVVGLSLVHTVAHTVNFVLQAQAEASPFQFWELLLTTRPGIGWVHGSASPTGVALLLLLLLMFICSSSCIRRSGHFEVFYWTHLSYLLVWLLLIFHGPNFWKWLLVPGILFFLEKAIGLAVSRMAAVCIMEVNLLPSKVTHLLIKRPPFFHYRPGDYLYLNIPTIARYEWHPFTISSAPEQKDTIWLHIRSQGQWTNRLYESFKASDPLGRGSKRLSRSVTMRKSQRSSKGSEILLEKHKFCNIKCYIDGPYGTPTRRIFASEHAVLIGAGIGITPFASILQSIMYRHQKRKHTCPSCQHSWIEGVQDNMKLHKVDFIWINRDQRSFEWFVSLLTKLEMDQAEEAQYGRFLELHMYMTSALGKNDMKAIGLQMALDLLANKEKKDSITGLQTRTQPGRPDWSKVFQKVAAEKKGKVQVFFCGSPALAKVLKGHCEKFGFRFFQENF
NADPH oxidase 2 (Homo sapiens), sequence (P04839 whole entry, looked up): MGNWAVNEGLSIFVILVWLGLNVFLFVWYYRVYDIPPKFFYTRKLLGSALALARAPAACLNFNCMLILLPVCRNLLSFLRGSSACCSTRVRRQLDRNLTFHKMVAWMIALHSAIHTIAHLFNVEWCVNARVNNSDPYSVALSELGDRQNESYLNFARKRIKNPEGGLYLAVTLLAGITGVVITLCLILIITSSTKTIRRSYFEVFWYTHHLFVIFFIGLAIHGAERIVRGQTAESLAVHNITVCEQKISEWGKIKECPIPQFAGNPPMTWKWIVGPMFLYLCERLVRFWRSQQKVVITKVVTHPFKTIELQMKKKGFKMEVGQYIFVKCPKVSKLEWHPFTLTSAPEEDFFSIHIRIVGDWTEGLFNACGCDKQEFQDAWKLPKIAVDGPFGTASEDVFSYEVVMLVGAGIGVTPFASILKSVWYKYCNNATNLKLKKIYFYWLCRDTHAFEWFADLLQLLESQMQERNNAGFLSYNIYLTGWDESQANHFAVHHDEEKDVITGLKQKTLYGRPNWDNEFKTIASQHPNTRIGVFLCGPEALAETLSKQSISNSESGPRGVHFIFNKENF

Consider `C=CC[C@@]1(C(=O)N2CCCCC2)N=C(c2ccc(OCCCO)cc2)O[C@@H]1c1ccccc1N=[N+]=[N-]`, for which the z-score in assay [1] is 0.432 (inactive); in assay [3], 31.2 (active); in [4] it was 27.2 (active); in assay [5], 1.27 (inactive); in [6], 6.5 (inactive); in [7], 0.995. The z-score in [8] is -1.67 (inactive); in assay [9], 0.378 (inactive); in assay [10] it was -1.88. This compound came in with a composite z-score in assay [2] of 0.407.
`Cc1ccc(C2C3C(=O)CC4C(=O)N(c5ccccc5)C(=O)C4C3CN2S(=O)(=O)c2ccc(C)cc2)cc1` (stereo not given): the z-score is -0.339 (inactive) in assay [1]; 1.7 (inactive) in assay [3]; 0.714 (inactive) in [4]; 1.72 (inactive) in assay [5]; 0.438 (inactive) in [6]; -0.69 in assay [7]. The results for the z-score in assay [8], in assay [9] and in [10] were 1.28 (inactive), 0.793 (inactive) and -0.9, respectively. Further, the composite z-score in [2] amounted to 0.476.
On to `C=C(CCCC)/C(=C/C[C@H](OC(C)=O)c1ccccc1OCCO)c1cnc2ccccc2c1`, for which the z-score was -0.413 (inactive) in assay [1]; 17.5 (active) in assay [3]; 2.17 (inactive) in [4]; 1.32 (inactive) in assay [5]; 0.996 (inactive) in assay [6]; -0.0149 in assay [7]. Also, the z-score is -1.41 (inactive) in assay [8], -0.361 (inactive) in assay [9] and -1.62 in assay [10]. The composite z-score in assay [2] is -0.0054.
In the case of `O=C1C2C=CC(C(O)C=Cc3ccc([N+](=O)[O-])cc3)N(n3cnnc3)C2C(=O)N1Cc1ccccc1` (stereo not given), the z-score was -0.892 (inactive) in assay [1]; 4.59 (inactive) in assay [3]; 1.03 (inactive) in assay [4]; 0.956 (inactive) in assay [5]; 0.83 (inactive) in assay [6]; -0.584 in assay [7]. For the same compound, the z-score in [8] is -0.526 (inactive); in assay [9], -0.711 (inactive); in assay [10] it was -0.3. Moreover, the composite z-score in assay [2] was found to be 0.406.
Take `O=C1OCCC=C[C@H]2OC34C=CCN(Cn5nnc6ccccc65)C(=O)[C@H]3N(CCO)C(=O)[C@@H]4C12` (stereo not given in full): the z-score in assay [1] was 1.41 (inactive); in assay [3], 1.03 (inactive); in [4] it was 0.793 (inactive); in assay [5], 1.08 (inactive); in assay [6], 0.601 (inactive); in assay [7], -0.18. Also, the z-score was 1.55 (inactive) in assay [8], 1.22 (inactive) in [9] and 1.73 in [10]. This compound showed a composite z-score in assay [2] of -0.147.
For the compound `CC[C@@H]1C=C(C(=O)O)[C@H](c2cccc3ccccc23)N1S(=O)(=O)c1ccc(C)cc1`, the z-score is -0.453 (inactive) in assay [1]; 1.26 (inactive) in assay [3]; 1.2 (inactive) in assay [4]; -0.129 (inactive) in [5]; 0.708 (inactive) in assay [6]; -0.769 in assay [7]. Moreover, the figures for the z-score in [8], in assay [9] and in assay [10] were 0.338 (inactive), -0.931 (inactive) and 0.133, respectively. In assay [2], this compound came in with a composite z-score of 0.0774.
Take `C=C(CCCC)/C(=C/C[C@@H](OC(C)=O)c1ccccc1OCCO)c1cc(C(=O)OC)ccc1OC`: the z-score in assay [1] is 0.725 (inactive); in [3] it was 27.1 (active); in assay [4] it was 11.2 (active); in assay [5], 2.14 (inactive); in assay [6], 1.71 (inactive); in assay [7], -0.733. The results for the z-score in assay [8], in [9] and in assay [10] were 1.27 (inactive), 0.282 (inactive) and -1.36, respectively. For the same compound, the composite z-score in assay [2] was -0.239.
With `CCCC=C(CCC)[C@@H](NS(=O)(=O)c1ccc(Cl)cc1)c1ccc(C(=O)OC)cc1`, the z-score in [1] was -1.01 (inactive); in [3], -0.556 (inactive); in [4], -0.914 (inactive); in assay [5], -0.338 (inactive); in assay [6], -1.93 (inactive); in [7], 0.631. Further, the figures for the z-score in assay [8], in assay [9] and in assay [10] were 0.0199 (inactive), 0.249 (inactive) and 1.39, respectively. Besides, in [2], the composite z-score came to 0.523.
On to `O=C1O[C@@H](c2ccccc2)[C@@H](c2ccccc2)N2[C@@H](c3ccc(OCCO)cc3)[C@]3(C(=O)Nc4ccc(C#CC5=CCCCC5)cc43)[C@@H](C(=O)N3CCCCCCC3)[C@H]12`, for which the z-score is 0.343 (inactive) in [1]; 3.46 (inactive) in assay [3]; 1.85 (inactive) in [4]; 0.501 (inactive) in assay [5]; 1.03 (inactive) in assay [6]; -0.262 in assay [7]. For the same compound, the z-score in assay [8] is 0.463 (inactive); in assay [9] it was 0.159 (inactive); in assay [10] it was 0.293. In assay [2], this compound displayed a composite z-score of 2.14.
`CCOC(=O)C1=C[C@@H](C(C)C)N(S(=O)(=O)c2ccc(C)cc2)[C@H]1c1ccccc1F`: the z-score in [1] is -1.02 (inactive); in assay [3] it was 0.21 (inactive); in assay [4] it was 0.668 (inactive); in assay [5], -0.422 (inactive); in assay [6], 0.587 (inactive); in [7], -0.851. In addition, the z-score in assay [8] was 0.173 (inactive); in [9] it was -0.957 (inactive); in assay [10], 1.06. For the same compound, the composite z-score in assay [2] was 0.389.
Consider `COCCOC(=O)N1C(=O)[C@@]2(c3ccccc31)[C@H](C(=O)N1CCc3cc(OC)c(OC)cc3C1)[C@H]1C(=O)O[C@H](c3ccccc3)[C@H](c3ccccc3)N1[C@@H]2c1ccc(O)cc1`, for which the z-score in assay [1] is 3.04 (inactive); in assay [3] it was 0.927 (inactive); in assay [4] it was -0.751 (inactive); in assay [5], -0.965 (inactive); in assay [6] it was -1.93 (inactive); in assay [7] it was 2.38. Besides, the z-score in assay [8] was 0.571 (inactive); in assay [9], 0.549 (inactive); in assay [10], 1.2. The same compound returned a composite z-score in assay [2] of -0.0186.
In the case of `[N-]=[N+]=Nc1ccccc1C[C@@]1(C(=O)N2CCCCC2)N=C(c2ccc(OCCCO)cc2)O[C@@H]1c1ccccc1`, the z-score was 2.42 (inactive) in [1]; 26.6 (active) in assay [3]; 18.4 (active) in [4]; 2.78 (inactive) in assay [5]; 2.31 (inactive) in [6]; 0.159 in assay [7]. The z-score was -0.0547 (inactive) in assay [8], 0.951 (inactive) in assay [9] and -1.31 in assay [10]. The compound also yielded a composite z-score in assay [2] of 0.0227.
Turning to `O=C1NC(=O)C2C1C=CC(C(O)c1ccc(-c3ccccc3)s1)N2Nc1ccc(Cl)cc1Cl` (stereo not given), the z-score is -2.23 (inactive) in assay [1]; 2.29 (inactive) in [3]; 1.58 (inactive) in [4]; -0.666 (inactive) in assay [5]; 1.07 (inactive) in assay [6]; -1.09 in [7]. In addition, the z-score in assay [8] is 0.964 (inactive); in [9] it was -3.15 (inactive); in [10] it was -0.664. The same compound gave a composite z-score in assay [2] of -0.141.
Turning to `CCCCCCc1nc(-c2ccc(-c3ccc(Cl)c(Cl)c3)o2)c(C)c2c1[Si](C(C)C)(C(C)C)OC2`, the z-score was -0.369 (inactive) in assay [1]; 1.88 (inactive) in [3]; -0.712 (inactive) in assay [4]; 0.627 (inactive) in assay [5]; -1.57 (inactive) in assay [6]; 1.7 in assay [7]. Also, the z-score in assay [8] is -4.51 (inactive); in assay [9], -2.74 (inactive); in assay [10] it was -4.66. For the same compound, the composite z-score in [2] was -0.198.
